Results filed as inconclusive are left out. Where a call stands in place of a potency, no number is given. The source made the active and inactive calls. Calls follow the shape of the dose curve; as a rule, active = well fitted curve in the direction sought with a large enough effect; inconclusive = small, poorly fitted or top-dose-only effect, or another doubt; inactive = no such curve, though single readings can be large; an effect the other way counts as inactive or inconclusive.
Experiments:
[1] = target: Luciferin 4-monooxygenase (Photinus pyralis) (UniProt P08659); experiment: Biochemical firefly luciferase enzyme assay for NPC (AID 624030);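 also: purified P. pyralis luciferase at 10 nM with luciferin and ATP substrate; nearly all actives have a fitted effect of over 70% in size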
Chain of Luciferin 4-monooxygenase (Photinus pyralis) (P08659 whole entry, looked up): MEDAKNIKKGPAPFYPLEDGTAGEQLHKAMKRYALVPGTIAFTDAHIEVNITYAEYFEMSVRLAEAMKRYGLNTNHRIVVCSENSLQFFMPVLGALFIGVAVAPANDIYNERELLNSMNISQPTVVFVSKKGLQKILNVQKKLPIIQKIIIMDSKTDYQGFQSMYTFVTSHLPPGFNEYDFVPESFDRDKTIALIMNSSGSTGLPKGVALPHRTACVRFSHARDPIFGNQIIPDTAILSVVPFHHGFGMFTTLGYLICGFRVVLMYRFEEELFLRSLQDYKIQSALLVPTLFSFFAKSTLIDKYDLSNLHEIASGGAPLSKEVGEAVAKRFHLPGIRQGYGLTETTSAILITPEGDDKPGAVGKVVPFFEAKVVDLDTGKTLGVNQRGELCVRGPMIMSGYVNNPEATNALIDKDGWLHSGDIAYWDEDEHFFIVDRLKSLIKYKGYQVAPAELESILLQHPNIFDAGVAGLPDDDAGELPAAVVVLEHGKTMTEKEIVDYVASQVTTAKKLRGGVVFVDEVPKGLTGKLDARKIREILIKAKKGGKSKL
How it was run: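 Purified P. pyralis luciferase at 10 nM in 50 mM Tris Acetate (final), luminescence read within 5 minutes of enzyme addition to compounds. Activity normalised to PTC124 versus DMSO; concentration-response curves classed by r2, magnitude and activity.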

[2] = S16 Schwann cell PMP22 intronic element firefly luciferase assay (AID 624032); also: nearly all actives have a fitted effect of over 30% in size; also: potency is read from the fitted curve at half-maximal effect
How it was run: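 Rat S16 Schwann cells stably carrying firefly luciferase driven by a PMP22 intronic element, in 10% FBS, treated 24 h at 37 C. ONE-Glo luminescence normalized to PTC124 control and DMSO (0%); curves classed by r2, magnitude and activity.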

C2A = experiment: qHTS profiling for inhibitors of Plasmodium falciparum proliferation (AID 504749); also: nearly all actives have a fitted effect of over 60% in size; also: potency is read from the fitted curve at half-maximal effect; conditions: P. falciparum in erythrocytes, SYBR Green DNA, 72 h; series mostly up to 12.8 µM
How it was run: (§1)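 Each compound contacts P. falciparum-infected red blood cells for 72 h at 37 C; lysis buffer (Tris, EDTA, saponin, Triton X, SYBR Green I) is added and fluorescence measured next morning; values normalized to controls.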

CP191 = experiment: as above; conditions: P. falciparum in erythrocytes, SYBR Green DNA, 72 h; series mostly up to 12.8 µM
How it was run: as §1

CP237 = experiment: as above; conditions: P. falciparum in erythrocytes, SYBR Green DNA, 72 h; series mostly up to 12.8 µM
How it was run: as §1

CP256 = experiment: as above; conditions: P. falciparum in erythrocytes, SYBR Green DNA, 72 h; series mostly up to 12.8 µM
How it was run: as §1

CP269 = experiment: as above; conditions: P. falciparum in erythrocytes, SYBR Green DNA, 72 h; series mostly up to 12.8 µM
How it was run: as §1

CP315 = experiment: as above; conditions: P. falciparum in erythrocytes, SYBR Green DNA, 72 h; series mostly up to 12.8 µM
How it was run: as §1

DIV30 = experiment: as above; conditions: P. falciparum in erythrocytes, SYBR Green DNA, 72 h; series mostly up to 12.8 µM
How it was run: as §1

P94_40 = experiment: as above; conditions: P. falciparum in erythrocytes, SYBR Green DNA, 72 h; series mostly up to 12.8 µM
How it was run: as §1

TAB113 = experiment: as above; conditions: P. falciparum in erythrocytes, SYBR Green DNA, 72 h; series mostly up to 12.8 µM
How it was run: as §1

W2 = experiment: as above; conditions: P. falciparum in erythrocytes, SYBR Green DNA, 72 h; series mostly up to 12.8 µM
How it was run: as §1

CP192 = experiment: as above; conditions: P. falciparum in erythrocytes, SYBR Green DNA, 72 h; series mostly up to 12.8 µM
How it was run: as §1

CP194 = experiment: as above; conditions: P. falciparum in erythrocytes, SYBR Green DNA, 72 h; series mostly up to 12.8 µM
How it was run: as §1

CP203 = experiment: as above; conditions: P. falciparum in erythrocytes, SYBR Green DNA, 72 h; series mostly up to 12.8 µM
How it was run: as §1

CP291 = experiment: as above; conditions: P. falciparum in erythrocytes, SYBR Green DNA, 72 h; series mostly up to 12.8 µM
How it was run: as §1

AS120 = experiment: as above; conditions: P. falciparum in erythrocytes, SYBR Green DNA, 72 h; series mostly up to 12.8 µM
How it was run: as §1

CP185 = experiment: as above; conditions: P. falciparum in erythrocytes, SYBR Green DNA, 72 h; series mostly up to 12.8 µM
How it was run: as §1

CP238 = experiment: as above; conditions: P. falciparum in erythrocytes, SYBR Green DNA, 72 h; series mostly up to 12.8 µM
How it was run: as §1

CP286 = experiment: as above; conditions: P. falciparum in erythrocytes, SYBR Green DNA, 72 h; series mostly up to 12.8 µM
How it was run: as §1

Compound	Potency [1]	Potency [2]	Potency (C2A)	Potency (CP191)	Potency (CP237)	Potency (CP256)	Potency (CP269)	Potency (CP315)	Potency (DIV30)	Potency (P94_40)	Potency (TAB113)	Potency (W2)	Potency (CP192)	Potency (CP194)	Potency (CP203)	Potency (CP291)	Potency (AS120)	Potency (CP185)	Potency (CP238)	Potency (CP286)
NC(CCC(=O)N[C@@H](CS)C(=O)NCC(=O)O)C(=O)O (stereo partly specified)	inactive	inactive	10 µM (active)	8.91 µM (active)	3.55 µM (active)	8.91 µM (active)	15.1 µM (active)	inactive	12 µM (active)	3.55 µM (active)	7.94 µM (active)	3.01 µM (active)								
COC1OC(CO)C(OC2OC(C(=O)O)C(OC3OC(COS(=O)(=O)O)C(OC4OC(C(=O)O)C(OC5OC(CO)C(OC6OC(C(=O)O)C(OC7OC(COS(=O)(=O)O)C(OC8OC(C(=O)O)=C[C@H](O)C8OS(=O)(=O)O)C(O)C7NC(C)=O)[C@@H](O)C6O)C(O)C5NC(C)=O)[C@@H](O)C4O)C(O)C3NC(C)=O)[C@@H](O)C2O)C(O)C1NC(C)=O (stereo partly specified)	inactive	inactive		11.2 µM (active)			inactive	inactive			14.1 µM (active)	6.75 µM (active)	inactive	inactive	inactive	inactive				
C[C@@]12C=CC(=O)C=C1CCC1C3CC(O)[C@@](O)(C(=O)CO)[C@]3(C)CC(O)[C@]12F (stereo partly specified)	inactive	inactive	inactive	inactive	inactive	inactive	inactive	inactive	inactive	inactive	inactive	inactive	inactive	inactive	inactive	inactive	inactive	inactive	inactive	inactive
CC1C2CCC3C4CC=C5CC(N(C)C)CC[C@@]5(C)C4CC[C@@]32CN1C (stereo partly specified)	inactive	inactive	inactive	inactive	inactive	inactive	inactive	inactive	inactive	inactive	inactive		inactive	inactive	inactive	inactive	inactive	inactive	inactive	inactive
OCC1OC(n2cnc3c(=S)nc[nH]c32)C(O)C1O (stereo unspecified)		2.87 µM (active)	inactive	inactive	inactive	inactive	inactive	inactive	inactive	inactive	inactive		inactive	inactive	inactive	inactive	inactive	inactive	inactive	inactive
CC(=O)OCC(=O)[C@@]12OC3(CCCC3)OC1CC1C3CCC4=CC(=O)C=C[C@@]4(C)[C@]3(F)C(O)C[C@]12C (stereo partly specified)		inactive	inactive			inactive	inactive	inactive		12.6 µM (active)		10.7 µM (active)	inactive	inactive		inactive	11.2 µM (active)	inactive		
CO[C@]12C(COC(N)=O)C3=C(C(=O)C(C)=C(N)C3=O)N1CC1NC12 (stereo partly specified)	inactive		1.26 µM (active)	0.891 µM (active)	inactive	5.01 µM (active)				0.891 µM (active)	0.891 µM (active)						0.562 µM (active)	0.708 µM (active)	0.631 µM (active)	0.501 µM (active)
CCOC(=O)C1=CC(OC(CC)CC)C(NC(C)=O)C(N)C1 (stereo unspecified)	inactive	inactive	inactive	inactive	inactive	inactive	inactive	inactive		inactive	inactive	6.75 µM (active)	inactive	inactive	inactive	inactive	inactive	inactive	inactive	inactive
CC(=O)OC1CCC2C3CCc4cc(O)ccc4C3CCC12C (stereo unspecified)		inactive	inactive	inactive	inactive	inactive	inactive	inactive	inactive	inactive	inactive		inactive	inactive	inactive	inactive	inactive	inactive	inactive	inactive
C[C@@]12CCC(=O)C=C1C=CC1C2CC[C@]2(C)C1CC[C@@]21CCC(=O)O1 (stereo partly specified)	inactive			inactive	inactive	inactive	inactive	inactive	inactive	inactive	inactive	inactive	inactive	inactive	inactive	inactive	inactive		inactive	inactive
CC1(C)S[C@H]2C(NC(=O)[C@@H](N)c3ccc(O)cc3)C(=O)N2[C@@H]1C(=O)O (stereo partly specified)	inactive	inactive	inactive	inactive	inactive	inactive	inactive	inactive	inactive	inactive		inactive	inactive	inactive	inactive	inactive	inactive	inactive	inactive	inactive
CCC(=O)O[C@@]1(C(=O)CCl)C(C)CC2C3CCC4=CC(=O)C=C[C@@]4(C)[C@]3(F)C(O)C[C@]21C (stereo partly specified)	inactive	inactive			10 µM (active)				12 µM (active)	11.2 µM (active)		5.36 µM (active)		15.1 µM (active)	13.5 µM (active)		10 µM (active)		7.94 µM (active)	

Reference: PubChem BioAssay (NCATS)
